Laboratory results as given in PubChem BioAssay (NCI).
The panel holds about 83,000 compounds, 20% with a hit somewhere; the sample as a whole holds those more often.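 The test compound was applied at a single concentration to cells in 96-well plates for 48 hours, and percent growth was recorded.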 The source made the active and inactive calls. The calls were made as follows: active = growth percent below 10; inactive = the rest.

System: HL-60(TB) leukemia
Assay: NCI-60 one-dose screen, 48 h (100 = growth as untreated, 0 = no growth, -100 = all killed)
Details: 10 µM unless noted

| Compound | growth |
| --- | --- |
| C=C1CC[C@@H]2[C@](C)(COC(C)=O)[C@H](OC(C)=O)CC[C@@]2(C)[C@@H]1CC(NCc1ccccc1)C1=CCOC1=O (stereo not given in full) | -9.93% (active) |
| O=[N+]([O-])c1ccc2nc3c4ccccc4c4ccccc4c3nc2c1 | 77.2% (inactive) |
| CN(C)CCCNCc1ccc(-c2ccc(F)c(Cl)c2)o1 | -4.95% (active) |
| O=C(Nc1cccc(Cn2c(=O)[nH]c3ccc(Oc4ncccn4)cc3c2=O)c1)c1cccc(Cl)c1 | 54.1% (inactive) |
| OC[C@@H](O)C(O[C@@H]1O[C@H](CO)[C@H](O)[C@H](O)[C@H]1O)[C@H](O)[C@@H](O)CO (stereo not given in full) | 94.9% (inactive) |
| COc1cc2c(cc1OC(C)=O)C(=O)CCCC2 | 143% (inactive) |
| Cc1cc2c(c(C)c1Cl)C(=O)/C(=C/c1ccc(O)c(O)c1)O2 | 108% (inactive) |
| NNc1ccccc1C(=O)O | 49.1% (inactive) |
| CC(=O)c1cc(C(=O)c2ccc3c(c2)Sc2ccccc2N3)n2ccccc12 | 14.3% (inactive) |
| C[C@]12O[C@H](C[C@]1(O)CO)n1c3ccccc3c3c4c(c5c6ccccc6n2c5c31)CNC4=O | -32.7% (active) |
| CCOc1ccccc1/C=N\N=C(N/N=C/c1ccccc1OCC)N/N=C/c1ccccc1OCC | 11.9% (inactive) |
| CC(C)(C)c1ccc(CCO)cc1 | 86.6% (inactive) |
| N#CC1=C(N)Oc2c(c(N)nn2-c2ccccc2)C1c1ccc(Cl)cc1 (stereo not given) | 110% (inactive) |
| C=C1c2c(Cl)ccc(O)c2C(O)=C2C(=O)[C@]3(O)C(O)=C(C(N)=O)C(=O)[C@@H](N(C)C)[C@@H]3[C@@H](O)[C@H]12 | -24.8% (active) |
| CCOC(=O)c1cc(C(=O)c2ccc(OC)c(OC)c2)n2c1ccc1ccccc12 | 99.8% (inactive) |
| O=C(CN1C(=O)S/C(=C\C(Cl)=C\c2ccccc2)C1=O)NC1C=CS(=O)(=O)C1 (stereo not given) | -5.2% (active) |
| COc1ccc(OCC(CO)N2CCN(c3ccccc3)CC2)cc1 (stereo not given) | 123% (inactive) |
| CCc1c(C)c2cc3c(c(C)c2oc1=O)OCC(=O)N3 | 75.9% (inactive) |
| O=C(Nc1ccc(-c2ccnc(Nc3ccc(N4CCOCC4)cc3)n2)cc1)[C@@H]1CCCN1 | 39.8% (inactive) |
| COc1ccc2c(c1)N(CCO)C1=C(C(=O)OC1)C2c1ccccc1 (stereo not given) | -20% (active) |

| Compound | growth |
| --- | --- |
| CN(/C(N)=N/N=C/c1c2ccccc2cc2ccccc12)C1CCCCC1 | 35.4% (inactive) |
| O=C(NCCNc1nccc(-c2c(-c3cccc(O)c3)nc3sccn23)n1)c1ccccc1 | 93.3% (inactive) |
| CC1(C)[C@@H](O[C@@H]2OC[C@@H](O[C@@H]3O[C@H](CO)[C@@H](O)[C@H](O)[C@H]3O[C@@H]3OC[C@@H](O)[C@H](O)[C@H]3O)[C@H](O)[C@H]2O[C@@H]2O[C@H](CO)[C@@H](O)[C@H](O)[C@H]2O)CC[C@]2(C)[C@H]3CC[C@]45OC[C@@]6(CC[C@](C)(C=O)C[C@H]64)[C@H](O)C[C@@]5(C)[C@]3(C)CC[C@@H]12 | -58.6% (active) |
| CCOC(=O)c1cc(Cl)c(O)c(Cl)c1 | 64.9% (inactive) |
| Cn1cc(C=O)c2ccccc21 | 92.8% (inactive) |
| O=C(N/N=C\c1cccc([N+](=O)[O-])c1)N/N=C/c1cccc([N+](=O)[O-])c1 | 107% (inactive) |
| Clc1c(Cl)[n+](Cc2ccc3ccccc3c2)cn1Cc1ccc2ccccc2c1 | -54.7% (active) |
| COc1ccccc1S(=O)(=O)Nc1ccc2c3c(cc(CCC(=O)NCCCCNc4cccc5c4C(=O)N(C4CCC(=O)NC4=O)C5=O)cc13)C(=O)N2C (stereo not given) | -1.81% (active) |
| O=C1Nc2ccccc2/C1=C/c1cccn1C(=O)c1ccc(Cl)s1 | 57.3% (inactive) |
| COc1ccc(-c2c3c(nn2-c2ccc(N)cc2)CCc2cnoc2-3)cc1OC | 93.1% (inactive) |
| c1ccc2sc(SCCCn3ccnc3)nc2c1 | 110% (inactive) |
| O=C(Nc1ccc(N2CCCCC2)c(Cl)c1)c1ccc(Br)o1 | 46.3% (inactive) |
| COC1=CC(c2ccc[nH]2)=N/C1=C\c1[nH]c(C)c(C(=O)Oc2ccccc2)c1C | 11.4% (inactive) |
| NC(=O)Nc1ccc(-n2cnc3cc(-c4ccc(O)cc4)ccc32)cc1 | 95.4% (inactive) |
| COc1ccc2c(c1)c(C(=O)c1nc(-c3cn(C)c4ccccc34)no1)cn2C | 92% (inactive) |
| COc1ccc(N2CCN(c3ccc(NC4=C(Cl)C(=O)c5ncccc5C4=O)cc3)CC2)cc1 | 53% (inactive) |
| CCCCCC(=O)Oc1ccc(/C(=C(/C)Cc2ccc(OC)cc2)c2ccc(OCCCN(C)C)cc2)cc1 | 62% (inactive) |
| CNC(=O)c1cc(Oc2ccc(NC(=O)Nc3ccc(Cl)c(OC(F)(F)F)c3)c(F)c2)ccn1 | 28.9% (inactive) |
| Cc1cn(C2CC(N=[N+]=[N-])C(COP(=O)(O)OP(=O)(O)OP(=O)(O)O)O2)c(=O)[nH]c1=O (stereo not given) | -96.5% (active) |
| O=C(CCCCCCC(=O)Nc1ccc2c(c1)/C(=C/c1ccc[nH]1)C(=O)N2)NO | 16.5% (inactive) |
